According to PubChem BioAssay (Tox21):
Results filed as inconclusive are left out. Values without a mark were called inactive. Calls of active or inactive are those of the source. Calls follow the shape of the dose curve; as a rule, active = well fitted inhibition curve with a large enough effect in the repeat runs; inconclusive = weak or mixed curves; inactive = flat fitted curve, though single readings scatter.

target: Luciferin 4-monooxygenase (Photinus pyralis) (UniProt P08659); assay: qHTS assay to identify small molecule inhibitors of firefly luciferase (AID 1224835); also: nearly all actives have a fitted effect of over 25% in size; details: purified P. pyralis luciferase, luminescence inhibition; series mostly up to 115 µM; activity change, negative = inhibition: at the top concentration
From the text: U.S. Tox21 Program National Center for Advancing Translational Sciences [NCATS] NIH Chemical Genomics Center [NCGC] U.S. Environmental Protection Agency [EPA] National Institutes of Environmental Health Sciences [NIEHS] National Toxicology Program [NTP] U.S. Food and Drug Administration [FDA] Tox21 Assay Overview: Firefly (Photinus pyralis) luciferase is one of the most commonly used transcriptional reporters. Firefly luciferase reporter-gene assays are generally considered one of the most sensitive assay types (Wood, 1995; Wood, 1998). However, it was initially observed, in 1991, by Thompson et al., that compounds that resemble the substrates of firefly luciferase (FLuc) can act as competitive inhibitors of the enzyme, and that these compounds, upon interaction with luciferase in the cell, can actually stabilize the protein and increase its half-life. Previous profiling work by other groups to determine the prevalence of compounds that affect FLuc enzymatic activity (PubChem AID 411) identified that ~3% of the MLSMR library (then at ~72K) inhibited FLuc. […] Thus the Tox21 10K library is profiled for activity against FLuc using a biochemical assay of purified FLuc and KM concentrations of FLuc substrates (D-luciferin and ATP).
These assay plates were then treated with 23nL of compound or DMSO using a Kalypsys pin tool, which allows for delivery of a 6-point interplate titration of each compound to the assay plate (quantitative HTS.) 1 uL of firefly luciferase mix (containing 50 mM Tris acetate, pH 7.6, 0.04 uM P. pyralis luciferase, 0.01% Tween, 0.05% BSA and dH2O) was then delivered by FRD to each well. Luciferase activity was then measured using a ViewLux CCD imager.
% is scaled to controls: 0 for no effect and ±100 for the full control effect; potency is read from the fitted curve at half-maximal effect.

Sequence of Luciferin 4-monooxygenase (Photinus pyralis) (P08659 whole entry, looked up): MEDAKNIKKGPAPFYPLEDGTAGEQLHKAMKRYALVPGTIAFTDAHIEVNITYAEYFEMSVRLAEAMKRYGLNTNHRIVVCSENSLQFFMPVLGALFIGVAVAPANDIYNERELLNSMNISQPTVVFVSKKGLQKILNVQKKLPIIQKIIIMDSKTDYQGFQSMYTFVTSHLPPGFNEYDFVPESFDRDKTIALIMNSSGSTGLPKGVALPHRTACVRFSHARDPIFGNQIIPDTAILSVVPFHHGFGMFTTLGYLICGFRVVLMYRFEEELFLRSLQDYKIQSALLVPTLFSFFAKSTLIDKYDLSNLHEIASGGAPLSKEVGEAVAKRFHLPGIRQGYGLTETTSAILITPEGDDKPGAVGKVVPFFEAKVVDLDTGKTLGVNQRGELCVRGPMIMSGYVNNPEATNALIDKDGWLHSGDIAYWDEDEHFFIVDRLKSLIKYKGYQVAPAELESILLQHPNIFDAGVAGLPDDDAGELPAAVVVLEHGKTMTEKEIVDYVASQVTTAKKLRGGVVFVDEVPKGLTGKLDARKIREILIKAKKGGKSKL

Structure (SMILES) | activity change, negative = inhibition | Potency
O=[N+]([O-])c1cccc(O)c1 | 0.0154% | –
Cc1cc(C)nc(Nc2ccccc2)n1 | -7.95% | –
ClC(Br)Br | -0.187% | –
CCCCOP(=O)(O)OCCCC | 0.903% | –
O=C(O)c1ccc2[nH]cc(CCCCN3CC=C(c4ccccc4)CC3)c2c1 | -0.946% [at 52.9 µM] | –
CC(C)COP(=O)(OCC(C)C)OCC(C)C | 0.481% | –
COC(=O)c1ccccc1S(=O)(=O)NC(=O)Nc1nc(C)cc(C)n1 | 4.82% | –
CC(C=O)Cc1ccc2c(c1)OCO2 (stereo not given) | 4.04% | –
CCC(C)n1c(=O)[nH]c(C)c(Br)c1=O (stereo not given) | 3.63% | –
COc1cc2c(cc1OC)[C@@]13CCN4CC5=CCO[C@H]6CC(=O)N2[C@H]1[C@H]6[C@H]5C[C@H]43 | -5.25% | –
CC1(C)CON(Cc2ccccc2Cl)C1=O | -5.01% | –
Nc1cc2c3c(c1)C(c1ccccc1)=N[C@@H](NC(=O)c1cccnc1)C(=O)N3CC2 | 2.93% | –
NC(=O)c1cc([N+](=O)[O-])cc([N+](=O)[O-])c1 | 0.161% [at 52.9 µM] | –
CCS(=O)(=O)C(C)(C)S(=O)(=O)CC | -5.37% [at 52.9 µM] | –
C[C@@H]1CN(C2CCC(C#N)(c3ccc(F)cc3)CC2)CC[C@]1(C(=O)O)c1ccccc1 (stereo not given in full) | 5.54% [at 52.9 µM] | –
CCCCN(CCCCO)N=O | 2.53% | –
O=C(O)c1cccc(Cl)c1 | -5.64% | –
CC(C)CC#N | -3.41% | –
CCOC(=O)CP(=O)(OCC)OCC | 1.39% | –
COc1cc(OC)nc(NC(=O)NS(=O)(=O)c2ncccc2C(=O)N(C)C)n1 | 5.64% | –

Structure (SMILES) | activity change, negative = inhibition | Potency
Nc1ccccc1Cl | 1.71% | –
COC(=O)c1ccccc1S(=O)(=O)NC(=O)N(C)c1nc(C)nc(OC)n1 | 1.59% | –
CC(C)(C)OC(=O)c1ncn2c1[C@@H]1CCCN1C(=O)c1c(Br)cccc1-2 | 6.16% [at 52.9 µM] | –
CNC(=O)O/N=C(\C)SC | 2.29% | –
O=C(CCCN1CCC(n2c(=O)[nH]c3ccccc32)CC1)c1ccc(F)cc1 | 0.478% [at 52.9 µM] | –
CC(=O)[C@H]1CC[C@H]2[C@@H]3CC[C@H]4C[C@H](O)CC[C@]4(C)[C@H]3C(=O)C[C@]12C | 5.77% [at 52.9 µM] | –
CC(C)NCC(O)c1ccc(N)c(C#N)c1 (stereo not given) | 7.53% [at 52.9 µM] | –
O=C(NCO)NCO | 1.27% | –
CCOC(=O)N(C)C(=O)CSP(=S)(OCC)OCC | 0.588% | –
Cc1nc(N)nc(N)n1 | -2.56% | –
N#Cc1c(Cl)cccc1Cl | 1.09% | –
CCCSC(=O)Cl | 6.4% | –
OCCBr | 2.53% | –
COc1cccc2c1cc([N+](=O)[O-])c1c(C(=O)O)cc3c(c12)OCO3 | – | 71 µM (active)
CNC(=O)Oc1ccccc1C1OCCO1 | 0.936% | –
O=[N+]([O-])c1cc(Cl)c(Cl)c(Cl)c1 | 0.423% | –
COc1ccc2c(c1OC)CN1CCc3cc4c(cc3C1C2)OCO4 (stereo not given) | -10.9% [at 52.9 µM] | –
O=C(N[C@H]1CN2CCC1CC2)c1cc2ccoc2cn1 | 1.88% | –
CCOP(=S)(OCC)Oc1cc(-c2ccccc2)on1 | – | 31.7 µM (active)
CC1=NNC(=O)N(/N=C/c2cccnc2)C1 | -0.461% | –
